This is part of a sample that, as a whole, favours compounds with a hit. Of some 83,000 tested, about 20% had one in any assay.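 The test compound was applied at a single concentration to cells in 96-well plates for 48 hours, and percent growth was recorded.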 Values without a mark were called inactive. The source made the active and inactive calls. How the source made its calls: active means growth percent below 10; inactive means the rest.
How the values were obtained:
Test in all cases: NCI-60 one-dose screen, 48 h (100 = growth as untreated, 0 = no growth, -100 = all killed)
Details in all cases: 10 µM unless noted
NCI-H23 lung = test system: NCI-H23 lung
NCI-H226 lung = test system: NCI-H226 lung
NCI-H322M lung = test system: NCI-H322M lung
HOP-62 NSCLC = test system: HOP-62 NSCLC
NCI-H460 lung = test system: NCI-H460 lung
HOP-92 NSCLC = test system: HOP-92 NSCLC
NCI-H522 lung = test system: NCI-H522 lung
A549/ATCC NSCLC = test system: A549/ATCC NSCLC
786-0 renal = test system: 786-0 renal
COLO 205 colon = test system: COLO 205 colon

Compound	growth (NCI-H23 lung)	growth (NCI-H226 lung) [%]	growth (NCI-H322M lung) [%]	growth (HOP-62 NSCLC) [%]	growth (NCI-H460 lung)	growth (HOP-92 NSCLC)	growth (NCI-H522 lung)	growth (A549/ATCC NSCLC) [%]	growth (786-0 renal) [%]	growth (COLO 205 colon)
Cc1ccnc(Nc2ccc([N+](=O)[O-])c(NCCN3CCOCC3)n2)c1	42%	24.5	50.2	40.8	6.8% (active)	138%	20.9%	19.6	24.8	-45.4% (active)
NC(=O)c1c(NC(=O)c2cccc(C(F)(F)F)c2)sc2c1CCC(=O)C2	-2.9% (active)	34.2	61.6	28.2	5.67% (active)	-45.1% (active)	-37.6% (active)	17	17.8	-51.2% (active)
C=CCn1c(SCC(=O)Nc2ccc(/C(C)=N/O)cc2)nnc1-c1cc(-c2ccc(S(N)(=O)=O)cc2)nc2ccccc12	97.3%	84.1	96.7	84.3	91%	72.3%	68.8%	110	85.4	94.2%
C=C1CC[C@@H]2C(C)(C)[C@@H](O)CC[C@@]2(C)[C@@H]1COc1ccc2ccc(=O)oc2c1	75.3%	66.1	109	103	87.8%	86.8%	66.9%	58.7	89.6	92%
O=C(Nc1ccc(Br)cc1)C1=NCCCCN1	85.1%	93.1	98.1	74.7	89.5%	102%	82.9%	90.5	96.2	110%
c1nc2ccc(-c3cc4ccc5[nH]ncc5c4c4c3CCCC4)cc2[nH]1	78.8%	57.1	41	74.3	63.1%	66%	37.5%	65.1	43.6	52.2%
CC(C)(C)c1cc(Cl)c(O)c(CNCCO)c1	112%	98.5	118	101	101%	90.8%	106%	109	102	112%
Cc1ccc(CNc2c3ccccc3nc3ccccc23)cc1	29.3%	41.5	39.7	43.7	8.75% (active)	3.24% (active)	49%	26.1	25.4	0.281% (active)
Nc1[nH]c(=S)nc2oc(-c3ccccc3)c(-c3ccccc3)c12	94.5%	107	105	86.6	113%	102%	94.8%	98.1	103	121%
COc1ccc2c(c1)c(-c1nc(-c3c[nH]c4ncccc34)cs1)cn2CCO	62.5%	36.5	47.6	53.7	46.3%	48.6%	36.8%	66.9	59.5	56.9%
CC1=CCC(OC(=O)C(C)(C)CC(O)(C(C)O)C(O)C2(C)C=CC(Cc3ccc(C(C)C)cc3)(C(C)C)CC2)(C(C)C)CC1 (stereo not given)	95.6%	92.3	93.7	99.2	103%	84.9%	91.2%	98.5	99.9	103%
COC(=O)/C=C1/SC(=Nc2ccc([N+](=O)[O-])cc2)N(CCc2c[nH]c3ccc(O)cc23)C1=O	64.9%	86.1	87.5	27.5	17.4%	27.3%	57.4%	69.3	44.2	78.1%
O=C(CCl)NNc1nccc(Nc2ccc(S(=O)(=O)Nc3ccncc3)cc2)n1	40.5%	70.8	64.4	83.2	27.9%	37.3%	-42.9% (active)	71.5	24.1	82.2%
COc1ccc(C(=O)/C=C/c2ccc(Cl)cc2)cc1S(=O)(=O)Nc1c(N)nc(SC)[nH]c1=O	84.1%	83.2	27.7	32.6	84%	73.7%	59.7%	31.4	31	49.8%

— PubChem BioAssay (NCI)
